According to PubChem BioAssay (NCI):
The panel holds about 83,000 compounds, 20% with a hit somewhere; the sample as a whole holds those more often.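 Results are percent growth after 48 hours of single-concentration exposure. 100 means growth as in untreated cells, lower positive values show inhibition; negative values down to -100 show cell death.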 Unmarked numbers belong to inactive results. Activity calls are given as the source filed them.

Tested on: SR leukemia
Assay: NCI-60 one-dose screen, 48 h (100 = growth as untreated, 0 = no growth, -100 = all killed)
Conditions: 10 µM unless noted
Description: Growth inhibition of the SR human tumor cell line is measured as a screen for anti-cancer activity. Cells are grown in 96 well plates and exposed to the test compound for 48 hours. Compounds are tested at a single concentration, which is 10^-5 M for most compounds. The reported endpoint is percent growth (GI% or GIPRCNT), where numbers from 0 - 100% represent growth inhibition, and numbers from -100% - 0 represent cell death. For example, a value of 40 represents 60% growth inhibition. A value of 0 means no net growth occurred over the course of the experiment. A value of -40 indicates 40% of cells at the beginning of the experiment died by the end of the experiment. A value of -100 means all cells are dead at the end of the experiment.
NCI-60 Human Tumor Cell Lines Screen was performed using the standard one-dose NCI protocol, which is described in more detail at https://dtp.cancer.gov/discovery_development/nci-60/default.htm.
Compounds with GIPRCNT values below 10 were considered active. Activity score was based on GIPRCNT using the following formula: […]
Score is 0 for GIPRCNT values of 100 or above, 50 for GIPRCNT values of 0, and 100 for GIPRCNT values of -100.

| Structure (SMILES) | growth |
| --- | --- |
| COc1cc(/C=N/NC(=O)c2cnn3c2NC(c2ccccc2)C3)cc(OC)c1OC (stereo not given) | 47.6% |
| C[C@]1(CO)C[C@@H](O)C[C@]2(C)[C@@H]1CC[C@@]13C[C@@H]4[C@@H](C[C@H]12)[C@]4(C)C3 | 118% |
| CCCCCCCC/C=C\CCCCCCCCOc1cccc(CC(=O)NCC[N+]2(C)CCCCC2)c1 | 34.7% |
| CC(=O)OCC1OC([S-])C(OC(C)=O)C(OC(C)=O)C1OC(C)=O.[Au+].c1ccc(CN2[CH-]N(Cc3ccccc3)C(c3ccccc3)=C2c2ccccc2)cc1 | -8.38% [4.75 µM] (active) |
| Cc1ccc(S(=O)(=O)N2CCc3ccc(O)c4c3C2CCc2ccccc2-4)cc1 (stereo not given) | 76.5% |
| O=C1/C(=C/c2ccc(Cl)cc2)CN(Cc2cn(CCCNc3ccnc4cc(Cl)ccc34)nn2)C/C1=C\c1ccc(Cl)cc1 | -31.9% (active) |
| O=C1C(OCCOc2ccccc2)=C(OCCOc2ccccc2)C(=O)c2ccccc21 | 60.1% |
| COc1ccccc1CNCCCCCCCCCCCCN1C(=O)c2ccc3c4c(ccc(c24)C1=O)C(=O)N(CCCCCCCCCCCCNCc1ccccc1OC)C3=O | 7.77% (active) |
| Cc1ccc(S(=O)(=O)c2ccc3[nH]c(=O)[nH]c(=O)c3c2)cc1 | 82.3% |
| COC1(OC)C2(Cl)C=C(c3ccccc3)C1(Cl)C(Cl)=C2Cl (stereo not given) | 83.9% |
| O=C(CC(O)c1ccccc1)Nc1ccccn1 (stereo not given) | 86.9% |
| Cc1cccc2c(=O)c3c(sc12)c(NCCCN)nc1ccccc13 | -5.48% (active) |
| CC[Si](CC)(CC)OC1[C@@H](O[Si](CC)(CC)CC)[C@@H](CNC(=O)NC)O[C@H]1n1cnc2c(NC(=O)Nc3ccccc3)ncnc21 (stereo not given in full) | 14.8% |
| CCN(CC)CCCNc1ccc(C)c2sc3ccccc3c(=O)c12 | -11.8% (active) |
| O=C1CCC(N2Cc3c(C#CCCCNC(=O)c4cc5c(o4)C(=O)c4ccccc4C5=O)cccc3C2=O)C(=O)N1 (stereo not given) | 12.1% |
| O=c1[nH]c(=S)c2c(n1CCCO)CCC2 | 97% |
| CN(C)c1ccc(/C=C(\C#N)c2cc3ccccc3n2C)cc1 | 22% |
| O=C(NCc1ccco1)C1CCN(S(=O)(=O)c2ccc(Cl)cc2)CC1 | 19.5% |
| COc1ccc(-c2nn(-c3ccc(NC(=O)c4ccc(Cl)c(Cl)c4)cc3)cc2-c2ccncc2)cc1Cl | 27.4% |
| CSC1=CC(=O)c2ccccc2C1=O | -33.5% (active) |

| Structure (SMILES) | growth |
| --- | --- |
| O=C1/C(=C/c2ccccc2F)CNC/C1=C\c1ccccc1F | -2.72% (active) |
| COc1cc(/C=C/c2cc(/C=C/c3ccc(O)c(OC)c3)n(-c3ccccc3)n2)ccc1O | -13.9% (active) |
| CCCCCn1c(=N)n(CC(O)COc2cccc(C)c2)c2ccccc21 (stereo not given) | 2.12% (active) |
| O=C1c2c(c3c4cc(Br)ccc4[nH]c3c3ccc4ccccc4c23)C(=O)N1O | 33.9% |
| O=C1NC(=O)C(CSc2ccccc2)(c2ccccc2)N1 (stereo not given) | 89.9% |
| Oc1ccc2ccccc2c1C1NN=C(c2ccccc2)S1 (stereo not given) | 2.39% (active) |
| CC(C)NCC(O)COc1ccc(CCOCC2CC2)cc1 (stereo not given) | 78.3% |
| Cc1cc(O)cc2c1[C@H]1CC[C@]3(C)[C@@H](O)CC[C@H]3[C@@H]1C=C2 | 40.3% |
| CC(=O)Nc1ccccc1-c1n[nH]c(=O)[nH]c1=O | 107% |
| CCN(C(=O)c1ccc2c3c(cccc13)C=C2)c1ccccc1 | 83.4% |
| COc1ccc(/C=N\N2CCOCC2)cc1OC1CCCC1 | 101% |
| Clc1ccccc1Nc1ccc2nnc(-c3ccncc3)n2n1 | 38.6% |
| C=CCCCCCCCCC(=O)[O-].C=CCCCCCCCCC(=O)[O-].[Zn+2] | 91.1% |
| Cc1nc2nc(C(F)(F)F)[nH]c2nc1C | 111% |
| COc1ccc2c(c1)c(=O)oc1c(C)c(OCC(C)=O)ccc12 | 116% |
| COc1ccc(-n2ncc3c4nc(OC)c(S(=O)(=O)c5ccccc5)cc4ccc32)cc1 | 85.9% |
| Cn1c2ccc(Cl)cc2c2nn(C(=O)c3ccccc3)c(=O)nc21 | 93% |
| Cc1ccc(N=c2nc3sc4c(C)ccc(C)c4n3c(N)c2C#N)cc1 | 111% |
| Oc1cccc(Nc2nc(-c3ccccn3)cs2)c1 | 87.8% |
| Cc1ccccc1-c1cc(-c2ccc(Br)s2)[nH]c(=O)c1C#N | 100% |
